Results taken from PubChem BioAssay (NCI).
The panel holds about 83,000 compounds, 20% with a hit somewhere; the sample as a whole holds those more often.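 Assay: single dose, 48 h. Readout: percent growth (0 = no net growth; negative = cell death). Active: <10.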 Activity calls are given as the source filed them.

Experiments:
Test in all cases: NCI-60 one-dose screen, 48 h (100 = growth as untreated, 0 = no growth, -100 = all killed)
Conditions in all cases: 10 µM unless noted
HCT-15 colon = tested on: HCT-15 colon
HT29 colon = tested on: HT29 colon
SNB-75 CNS = tested on: SNB-75 CNS
SNB-19 CNS = tested on: SNB-19 CNS
U251 CNS = tested on: U251 CNS
PC-3 prostate = tested on: PC-3 prostate
LOX IMVI melanoma = tested on: LOX IMVI melanoma
SK-MEL-5 melanoma = tested on: SK-MEL-5 melanoma
UACC-62 melanoma = tested on: UACC-62 melanoma
SK-MEL-28 melanoma = tested on: SK-MEL-28 melanoma

Measured: growth

C=C1C(=O)O[C@@H]2C[C@@H](C)CCC(=O)[C@](C)(OC(C)=O)C[C@H](OC(=O)/C(C)=C\C)[C@@H]12
inactive: HCT-15 colon 60.9% | HT29 colon 52.5% | SNB-75 CNS 80.6% | SNB-19 CNS 90.6% | U251 CNS 88.8% | PC-3 prostate 79.1% | LOX IMVI melanoma 54.8%

C#C[C@]1(O)CC[C@H]2[C@@H]3CC=C4c5sc(C6CCOCC6)nc5CC[C@]4(C)[C@H]3CC[C@@]21C
inactive: HCT-15 colon 36.1% | HT29 colon 44.2% | SNB-75 CNS 78.9% | SNB-19 CNS 86.1% | U251 CNS 57.6% | PC-3 prostate 63.2% | SK-MEL-5 melanoma 85.2% | UACC-62 melanoma 64.7% | SK-MEL-28 melanoma 56.5%

C#C[C@]1(O)CC[C@H]2[C@@H]3CC=C4c5sc(Nc6cccc(Cl)n6)nc5CC[C@]4(C)[C@H]3CC[C@@]21C
active: HCT-15 colon -66.9% | HT29 colon 3.69% | SNB-75 CNS -25% | SNB-19 CNS -1.43% | U251 CNS 4.83% | PC-3 prostate 4.35% | SK-MEL-5 melanoma -90.7% | UACC-62 melanoma -14.4% | SK-MEL-28 melanoma -59.9%

O=C(COc1ccc(C2SCC(=O)N2c2ccc(F)cc2)cc1)c1ccccc1 (stereo not drawn)
inactive: HCT-15 colon 95.7% | HT29 colon 109% | SNB-75 CNS 83.1% | SNB-19 CNS 91.5% | U251 CNS 101% | PC-3 prostate 79.2% | SK-MEL-5 melanoma 97.7% | UACC-62 melanoma 61.4% | SK-MEL-28 melanoma 102%

CC1OC(O[C@@H]2[C@H](O)C(CO)OC(O[C@H]3COC(O[C@H]4CC[C@]5(C)[C@H]6CC[C@]78OC[C@@]9(CC[C@](C)(C=O)C[C@H]97)C(=O)C[C@@]8(C)[C@]6(C)CC[C@H]5C4(C)C)[C@@H](O)[C@@H]3O)[C@H]2OC2OC[C@@H](O)[C@@H](O)[C@@H]2O)[C@@H](O)[C@@H](O)[C@H]1O (stereo partly drawn)
inactive: HCT-15 colon 95.8% | HT29 colon 97.1% | SNB-75 CNS 81.4% | SNB-19 CNS 90.2% | U251 CNS 95.8% | PC-3 prostate 81.4% | LOX IMVI melanoma 88.1%

C#C[C@]1(O)CC[C@H]2[C@@H]3CC=C4c5sc(Nc6cc(Cl)ccn6)nc5CC[C@]4(C)[C@H]3CC[C@@]21C
inactive: HT29 colon 21.4% | U251 CNS 15.1%
active: HCT-15 colon 3.75% | SNB-75 CNS -33.2% | SNB-19 CNS -1.08% | PC-3 prostate 7.93% | SK-MEL-5 melanoma -58.9% | UACC-62 melanoma -17% | SK-MEL-28 melanoma -47.3%

C#C[C@]1(O)CC[C@H]2[C@@H]3CC=C4c5sc(Nc6nc(C)cc(OC)n6)nc5CC[C@]4(C)[C@H]3CC[C@@]21C
active: SNB-75 CNS -10.8% | UACC-62 melanoma 0.98%
inactive: HCT-15 colon 35.3% | HT29 colon 60.8% | SNB-19 CNS 55% | U251 CNS 34.2% | PC-3 prostate 27.5% | SK-MEL-5 melanoma 17.9% | SK-MEL-28 melanoma 21.1%

COc1ccc(-c2nc(SCCC(C)C)nc(N/N=C\c3ccc(O)cc3)c2C#N)cc1
inactive: HCT-15 colon 28.2% | HT29 colon 107% | SNB-75 CNS 77.2% | SNB-19 CNS 60.1% | U251 CNS 29.4% | PC-3 prostate 72.4% | SK-MEL-5 melanoma 89.2% | UACC-62 melanoma 93.9% | SK-MEL-28 melanoma 95%

C#C[C@]1(O)CC[C@H]2[C@@H]3CC=C4c5sc(Nc6ccncc6)nc5CC[C@]4(C)[C@H]3CC[C@@]21C
active: HCT-15 colon -71.4% | HT29 colon -4.61% | SNB-75 CNS -49.4% | SNB-19 CNS -36.8% | U251 CNS 1.97% | PC-3 prostate 1.86% | SK-MEL-5 melanoma -83.9% | UACC-62 melanoma -22.8% | SK-MEL-28 melanoma -55.1%

C=C(C)[C@@H]1CC[C@]2(C)[C@H](CC=C3[C@@H]4CC(C)(C)CC[C@]4(C(=O)NCC#CCN4CCN(C)CC4)CC[C@]32C)[C@@]1(C)CCC#N
inactive: HCT-15 colon 21.4% | HT29 colon 26.8% | SNB-75 CNS 67% | U251 CNS 53.6% | PC-3 prostate 37.3% | SK-MEL-5 melanoma 53.4% | UACC-62 melanoma 79% | LOX IMVI melanoma 12.3% | SK-MEL-28 melanoma 96.9%

COc1ccc(-c2oc3cc(O)cc(O)c3c(=O)c2OC)cc1O
active: SNB-75 CNS -24.3%
inactive: HCT-15 colon 33.2% | HT29 colon 57% | SNB-19 CNS 28.2% | U251 CNS 15.6% | PC-3 prostate 24.1% | LOX IMVI melanoma 36.8%

Oc1ccc(CSc2nnc(-c3cnccn3)o2)c2cccnc12
active: SK-MEL-5 melanoma -38.5%
inactive: HCT-15 colon 13.8% | HT29 colon 25.2% | SNB-75 CNS 26.5% | U251 CNS 18.5% | PC-3 prostate 15.2% | UACC-62 melanoma 15% | LOX IMVI melanoma 17.5% | SK-MEL-28 melanoma 37.6%

O=C(NCCCCCCNC(=O)c1c2c(nc3ccccc13)-c1cccnc1SC2)c1c2c(nc3ccccc13)-c1cccnc1SC2
inactive: HCT-15 colon 74.8% | HT29 colon 53.7% | SNB-75 CNS 62.9% | U251 CNS 77.6% | PC-3 prostate 81% | SK-MEL-5 melanoma 84.3% | UACC-62 melanoma 12.2% | LOX IMVI melanoma 78.6% | SK-MEL-28 melanoma 27.7%

O=C(Nc1cccc(Cl)c1)Nc1nc2ccc([N+](=O)[O-])cc2s1
inactive: SNB-19 CNS 21.2%
active: HCT-15 colon 1.52% | HT29 colon 4.55% | U251 CNS 5.89% | PC-3 prostate 6.96% | SK-MEL-5 melanoma -75.3% | UACC-62 melanoma -40.2%
